{"source": "PubChem BioAssay AID1445", "about": "(SRMLSC, 2008)", "note": "Hit rate of the full screen: of about 220,000 compounds, about 910 (0.41%) were called active.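 Rule for the calls: active = primary inhibition above the hit cutoff, then over 50% inhibition at one or more dose response concentrations (cut at about 23% in these data, passing the limit was not always enough); inconclusive = conflicting primary data, or primary hits not chosen for dose response; inactive = low primary inhibition, or under 50% at every dose.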 This excerpt belongs to a sample that is enriched for actives. Entries with a potency or affinity are not part of this list."}
{"target": "Aminopeptidase N (Plasmodium falciparum (isolate 3D7)) (UniProt O96935)", "sequence (O96935 whole entry, looked up)": "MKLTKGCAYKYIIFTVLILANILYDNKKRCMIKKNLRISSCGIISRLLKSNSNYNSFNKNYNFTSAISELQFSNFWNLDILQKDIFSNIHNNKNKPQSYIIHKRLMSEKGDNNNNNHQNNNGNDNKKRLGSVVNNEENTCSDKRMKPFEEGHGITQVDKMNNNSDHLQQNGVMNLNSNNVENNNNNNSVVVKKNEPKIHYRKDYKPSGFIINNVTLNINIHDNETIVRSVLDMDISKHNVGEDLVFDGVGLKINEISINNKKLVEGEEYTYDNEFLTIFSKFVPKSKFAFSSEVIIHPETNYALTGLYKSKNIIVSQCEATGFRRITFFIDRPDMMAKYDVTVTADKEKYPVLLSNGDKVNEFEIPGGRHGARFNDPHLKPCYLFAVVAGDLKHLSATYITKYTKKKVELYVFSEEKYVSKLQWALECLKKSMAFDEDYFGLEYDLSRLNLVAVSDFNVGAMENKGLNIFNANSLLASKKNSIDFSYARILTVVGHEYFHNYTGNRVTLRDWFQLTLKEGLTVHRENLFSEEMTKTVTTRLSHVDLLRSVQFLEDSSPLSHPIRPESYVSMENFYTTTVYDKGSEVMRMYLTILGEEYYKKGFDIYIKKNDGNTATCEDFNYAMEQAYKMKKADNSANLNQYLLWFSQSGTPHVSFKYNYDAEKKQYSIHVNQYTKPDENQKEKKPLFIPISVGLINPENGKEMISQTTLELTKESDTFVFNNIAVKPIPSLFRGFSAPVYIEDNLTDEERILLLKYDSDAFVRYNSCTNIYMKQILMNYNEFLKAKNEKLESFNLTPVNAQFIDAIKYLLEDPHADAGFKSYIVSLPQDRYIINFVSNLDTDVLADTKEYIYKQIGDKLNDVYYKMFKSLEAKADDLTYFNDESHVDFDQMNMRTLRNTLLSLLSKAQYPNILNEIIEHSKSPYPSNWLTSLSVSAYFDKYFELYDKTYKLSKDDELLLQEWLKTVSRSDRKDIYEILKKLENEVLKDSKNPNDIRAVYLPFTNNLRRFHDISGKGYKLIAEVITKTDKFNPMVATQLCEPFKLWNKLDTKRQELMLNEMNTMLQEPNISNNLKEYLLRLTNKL", "experiment": "P. falciparum M1AAP inhibitors, biochemical, fluorogenic H-Leu-NHMec substrate, 1536-well (AID 1445);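 note: plate controls were DMSO full reaction for no effect and no enzyme background for full effect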", "details": "recombinant M1AAP, H-Leu-NHMec fluorogenic kinetic assay; at 30 µM, active compounds read high unless noted"}
{"smiles": "O=[N+]([O-])c1ccc(Oc2c(F)c(F)nc(N3CCCC3)c2F)cc1", "inhibition": "1.61% (inactive)"}
{"smiles": "O=S(=O)(Nc1nc2ccccc2[nH]1)c1ccccc1", "inhibition": "1.84% (inactive)"}
{"smiles": "COc1ccc(-c2nc(CSCC(=O)N3CCN(C)CC3)c(C)o2)cc1OC", "inhibition": "1.38% (inactive)"}
{"smiles": "CN(C)c1ccc(/C=N/NC(=O)c2cccc(N3CCCC3=O)c2)cc1", "inhibition": "4.11% (inactive)"}
{"smiles": "Cc1ccc(CN2CCN(C(=O)C3CCC3)CC2)cc1", "inhibition": "27.7% (active)"}
{"smiles": "Cc1ccccc1C(=O)OCc1nnc(-c2ccc(Cl)cc2)o1", "inhibition": "1.13% (inactive)"}
{"smiles": "CCOc1ccc(/C=C2\\SC(=S)N(C)C2=O)cc1OC", "inhibition": "9.35% (inactive)"}
{"smiles": "CC(C)CC(C(=O)Nn1cnnc1)N1C(=O)c2ccccc2C1=O", "note": "(stereo not drawn)", "inhibition": "25.1% (active)"}
{"smiles": "CN(C(=O)COC(=O)/C=C/c1cn(-c2ccccc2)nc1-c1ccc2c(c1)OCCO2)C1CCS(=O)(=O)C1", "note": "(stereo not drawn)", "inhibition": "9.43% (inactive)"}
{"smiles": "CCN(CC)c1ccc(NC(=O)c2cccnc2)c(C)c1", "inhibition": "3.17% (inactive)"}
{"smiles": "Cc1nn(CCS(=O)(=O)c2ccc(Cl)cc2)c(C)c1Br", "inhibition": "0.55% (inactive)"}
{"smiles": "C=C(C)COc1ccc2c(C)c(CC(=O)OC)c(=O)oc2c1C", "inhibition": "13.3% (inactive)"}
{"smiles": "CC(C)(C)NC(=O)COC(=O)c1nsc(Cl)c1Cl", "inhibition": "0.52% (inactive)"}
{"smiles": "O=C(Nc1ccccc1N1CCOCC1)c1ccccc1NS(=O)(=O)c1ccc(F)c(F)c1", "inhibition": "5.56% (inactive)"}
{"smiles": "CC(=O)Nc1ccc(-c2nnc(SCC(=O)Nc3ccc4c(c3)oc3ccccc34)n2C)cc1", "inhibition": "8.23% (inactive)"}
{"smiles": "COc1ccccc1C1CC(c2c(-c3ccccc3)c3cc(Cl)ccc3[nH]c2=O)=NN1S(C)(=O)=O", "note": "(stereo not drawn)", "inhibition": "33.3% (inactive)"}
{"smiles": "CC(C)C(C)(C#N)NC(=O)CSc1nc2scc(-c3ccco3)c2c(=O)n1-c1ccccc1", "note": "(stereo not drawn)", "inhibition": "24.4% (active)"}
{"smiles": "C=CCn1c(C(CC)CC(C)(C)O)n[nH]c1=S", "note": "(stereo not drawn)", "inhibition": "-5.97% (inactive)"}
{"smiles": "Cc1cc(C(=O)COC(=O)C2=NNC(=O)CC2)c(C)n1CCc1ccccc1", "inhibition": "5.78% (inactive)"}
{"smiles": "Cc1cc2c(cc1C)NC(c1ccccn1)C1=C(CC(C)(C)CC1=O)N2", "note": "(stereo not drawn)", "inhibition": "23.3% (active)"}
{"smiles": "COc1ccc2cc1Oc1ccc(cc1)C[C@H]1c3c(cc4c(c3Oc3cc5c(cc3OC)CCN(C)[C@@H]5C2)OCO4)CCN1C", "inhibition": "2.7% (inactive)"}
{"smiles": "CCc1cc(=O)oc2c(C)c(O)c(CN(C)C)cc12", "inhibition": "9.74% (inactive)"}
{"smiles": "O=C(NN=C1CCCCCC1)NC1CCCCC1", "inhibition": "-3.52% (inactive)"}
{"smiles": "O=S(=O)(Nc1ccc(-c2nc3cccnc3s2)cc1)c1ccc(Cl)s1", "inhibition": "13.1% (inactive)"}
{"smiles": "CC(=O)Nc1ccc(NC(C)=O)s1", "inhibition": "2.97% (inactive)"}
{"smiles": "CC1(C)OC(=O)C(=Cc2ccc(-c3ccc(Cl)c(C(=O)O)c3)o2)C(=O)O1", "inhibition": "8.63% (inactive)"}
{"smiles": "Cc1occc1C(=O)NNC(=O)c1ccccc1Br", "inhibition": "-1.69% (inactive)"}
{"smiles": "O=c1c2cc(NC(=S)NC3CC3)ccc2nc2n1CCCCC2", "inhibition": "-0.67% (inactive)"}
{"smiles": "COc1cc2c(cc1OC)CN(C(=O)CSc1n[nH]c(N)n1)CC2", "inhibition": "0.58% (inactive)"}
{"smiles": "CCOC(=O)c1cc(-c2cccc([N+](=O)[O-])c2)n[nH]1", "inhibition": "0.83% (inactive)"}
{"smiles": "COc1ccc(C2c3[nH]c4ccccc4c3CCN2C(=O)c2ccc(=O)n(C)n2)c(F)c1", "note": "(stereo not drawn)", "inhibition": "-6.53% (inactive)"}
{"smiles": "Cc1c(NC(=O)CN2C(=O)NC3(CCCCC3)C2=O)c(=O)n(-c2ccccc2)n1C", "inhibition": "-1.23% (inactive)"}
{"smiles": "Cc1ccn2c(NCc3ccc4c(c3)OCO4)c(-c3ccc(O)cc3)nc2c1", "inhibition": "3.37% (inactive)"}
{"smiles": "CCCc1cc(=O)[nH]c(Nc2cc(OC)ccc2OC)n1", "inhibition": "-0.31% (inactive)"}
{"smiles": "O=C(O)CCCN1C(=O)/C(=C/C=C/c2ccco2)SC1=S", "inhibition": "7.29% (inactive)"}
{"smiles": "COC(=O)c1sccc1S(=O)(=O)Nc1ccc(S(N)(=O)=O)cc1", "inhibition": "2.58% (inactive)"}
{"smiles": "COC(=O)c1ccccc1NC(=O)CSc1nc2cccnc2n1C", "inhibition": "-3.92% (inactive)"}
{"smiles": "CCOc1ccc(C(=O)NC(=S)Nc2cccnc2)cc1[N+](=O)[O-]", "inhibition": "6.68% (inactive)"}
{"smiles": "O=c1c2ccccc2nc(SCc2cn3ccsc3n2)n1-c1ccccc1", "inhibition": "14.2% (inactive)"}
{"smiles": "CCOP(=O)(OCC)C(Nc1ccccc1)c1ccco1", "note": "(stereo not drawn)", "inhibition": "0.74% (inactive)"}
{"smiles": "CCCCNC(=S)NNC(=O)CCn1cc(C)cn1", "inhibition": "4.21% (inactive)"}
{"smiles": "CC(C)C[C@H](NC(=O)c1[nH]cnc1C(=O)N[C@@H](C)C(=O)OC(C)(C)C)C(=O)OC(C)(C)C", "inhibition": "-4.65% (inactive)"}
{"smiles": "Cc1ccc(C(=O)NC(=S)NCC2CCCO2)cc1Br", "note": "(stereo not drawn)", "inhibition": "3.05% (inactive)"}
{"smiles": "COc1cc(/C=N/NC(=O)c2cccc(NC(=O)c3ccccc3Cl)c2)ccc1O", "inhibition": "21.6% (inactive)"}
{"smiles": "Cc1nc2ccc(Cl)cc2nc1C", "inhibition": "5.55% (inactive)"}
{"smiles": "CCCCN(C)C1=Nc2cccc3cccc1c23", "inhibition": "26.3% (active)"}
{"smiles": "O=C(N1CCOCC1)N1CCC(NC(=O)C23CC4CC(CC(C4)C2)C3)CC1", "inhibition": "-1.68% (inactive)"}
{"smiles": "O=C(NCCc1ccccc1)c1ccncc1", "inhibition": "-0.47% (inactive)"}
{"smiles": "Brc1ccc(C2Nc3cccc4cccc(c34)N2)s1", "inhibition": "1.05% (inactive)"}
{"smiles": "C/C(=N\\NC(=O)CCc1ccccc1)C1C(=O)c2ccccc2C1=O", "inhibition": "0.57% (inactive)"}
{"smiles": "CC(C)(C)NC(=O)Cn1c(SCC(N)=O)nc2ccccc21", "inhibition": "2.96% (inactive)"}
{"smiles": "C=CCn1c(COc2ccc(Cl)cc2)nnc1SCC(=O)N/N=C/c1cccc(O)c1", "inhibition": "6.07% (inactive)"}
{"smiles": "Cc1ccc(S(=O)(=O)N2CCCCC2)cc1NC(=O)CSc1nnc(N)s1", "inhibition": "11.9% (inactive)"}
{"smiles": "Cc1oc(C(=O)O)cc1COc1ccc2c3c(c(=O)oc2c1C)CCC3", "inhibition": "7.51% (inactive)"}
{"smiles": "N#C/C(=C\\c1ccc(-c2cccc(Cl)c2)o1)C(=O)Nc1cccc2cccnc12", "inhibition": "-0.58% (inactive)"}
{"smiles": "COc1ccc(-c2csc(NC(=O)c3ccc(OCC(=O)N4CCOCC4)c(OC)c3)n2)cc1OC", "inhibition": "-0.86% (inactive)"}
{"smiles": "COC(=O)c1c(-c2ccc3ccccc3c2)csc1NC(=O)Cc1ccc(OC)c(OC)c1", "inhibition": "-5.43% (inactive)"}
{"smiles": "CCOc1ccc(/C=C2\\SC(=S)N(CCC(=O)O)C2=O)cc1", "inhibition": "1.74% (inactive)"}
{"smiles": "Cc1c(NC(=O)C(C)OC(=O)/C=C/c2ccccc2)c(=O)n(-c2ccccc2)n1C", "note": "(stereo not drawn)", "inhibition": "-2.48% (inactive)"}
{"smiles": "COc1cccc(Cn2nnc(C(=O)NCc3ccc(F)cc3)c2N)c1", "inhibition": "-3.49% (inactive)"}
{"smiles": "CCSc1nnc2c(n1)OC1(CCCC1)Nc1ccccc1-2", "inhibition": "12.5% (inactive)"}
{"smiles": "O=C(NNC(=O)c1ccc2ccccc2c1O)c1ccccc1Cl", "inhibition": "25.2% (active)"}
{"smiles": "CCN(CC)CCCN1C(=O)c2oc3ccccc3c(=O)c2C1c1cccs1", "note": "(stereo not drawn)", "inhibition": "23.3% (active)"}
